# Measured values taken from paper PMC11062922 (Nature Chemical Biology, 2023).
# What was measured:
# CDK6 = system: CDK6; set-up: species or system human, MV4-11 + K-562 + COLO205 + SK-N-BE2 + OVCAR-8; settings: read-out: apparent Kd; compound concentrations:100 nM and 1000 nM (sheet 'Samples'); n = 1
# DJA1 = system: T1, DJA1; set-up: species or system human, MV4-11 + K-562 + COLO205 + SK-N-BE2 + OVCAR-8; settings: read-out: apparent Kd; compound concentrations:100 nM and 1000 nM (sheet 'Samples'); n = 1
# T1 construct: gene DNAJA1
# GARS = system: GARS; set-up: species or system human, MV4-11 + K-562 + COLO205 + SK-N-BE2 + OVCAR-8; settings: read-out: apparent Kd; compound concentrations:100 nM and 1000 nM (sheet 'Samples'); n = 1
# GSK3A = system: GSK3A; set-up: species or system human, MV4-11 + K-562 + COLO205 + SK-N-BE2 + OVCAR-8; settings: read-out: apparent Kd; compound concentrations:100 nM and 1000 nM (sheet 'Samples'); n = 1
# GSK3B = system: GSK3B; set-up: species or system human, MV4-11 + K-562 + COLO205 + SK-N-BE2 + OVCAR-8; settings: read-out: apparent Kd; compound concentrations:100 nM and 1000 nM (sheet 'Samples'); n = 1
# MAP2K1 = system: MAP2K1; set-up: species or system human, MV4-11 + K-562 + COLO205 + SK-N-BE2 + OVCAR-8; settings: read-out: apparent Kd; compound concentrations:100 nM and 1000 nM (sheet 'Samples'); n = 1
# NNT = system: NNT; set-up: species or system human, MV4-11 + K-562 + COLO205 + SK-N-BE2 + OVCAR-8; settings: read-out: apparent Kd; compound concentrations:100 nM and 1000 nM (sheet 'Samples'); n = 1
# NQO1 = system: NQO1; set-up: species or system human, MV4-11 + K-562 + COLO205 + SK-N-BE2 + OVCAR-8; settings: read-out: apparent Kd; compound concentrations:100 nM and 1000 nM (sheet 'Samples'); n = 1
# PIK3CA = system: PIK3CA; set-up: species or system human, MV4-11 + K-562 + COLO205 + SK-N-BE2 + OVCAR-8; settings: read-out: apparent Kd; compound concentrations:100 nM and 1000 nM (sheet 'Samples'); n = 1
# PIK3CD = system: PIK3CD; set-up: species or system human, MV4-11 + K-562 + COLO205 + SK-N-BE2 + OVCAR-8; settings: read-out: apparent Kd; compound concentrations:100 nM and 1000 nM (sheet 'Samples'); n = 1
# PRKCZ = system: PRKCZ; set-up: species or system human, MV4-11 + K-562 + COLO205 + SK-N-BE2 + OVCAR-8; settings: read-out: apparent Kd; compound concentrations:100 nM and 1000 nM (sheet 'Samples'); n = 1
# PRKD2 = system: PRKD2; set-up: species or system human, MV4-11 + K-562 + COLO205 + SK-N-BE2 + OVCAR-8; settings: read-out: apparent Kd; compound concentrations:100 nM and 1000 nM (sheet 'Samples'); n = 1
# PSMC3 = system: PSMC3; set-up: species or system human, MV4-11 + K-562 + COLO205 + SK-N-BE2 + OVCAR-8; settings: read-out: apparent Kd; compound concentrations:100 nM and 1000 nM (sheet 'Samples'); n = 1
# SMC4 = system: SMC4; set-up: species or system human, MV4-11 + K-562 + COLO205 + SK-N-BE2 + OVCAR-8; settings: read-out: apparent Kd; compound concentrations:100 nM and 1000 nM (sheet 'Samples'); n = 1
# CDK7 = system: CDK7; set-up: species or system human, MV4-11 + K-562 + COLO205 + SK-N-BE2 + OVCAR-8; settings: read-out: apparent Kd; compound concentrations: 100 nM and 1000 nM (sheet 'Samples'), CATDS: 4.9338137384748702E-2; n = 1
# ERCC2 = system: ERCC2; set-up: species or system human, MV4-11 + K-562 + COLO205 + SK-N-BE2 + OVCAR-8; settings: read-out: apparent Kd; compound concentrations: 100 nM and 1000 nM (sheet 'Samples'), CATDS: 5.1368063894958502E-2; n = 1
# FER = system: FER; set-up: species or system human, MV4-11 + K-562 + COLO205 + SK-N-BE2 + OVCAR-8; settings: read-out: apparent Kd; compound concentrations: 100 nM and 1000 nM (sheet 'Samples'), CATDS: 5.6215291988472402E-2; n = 1
# GAK = system: GAK; set-up: species or system human, MV4-11 + K-562 + COLO205 + SK-N-BE2 + OVCAR-8; settings: read-out: apparent Kd; compound concentrations: 100 nM and 1000 nM (sheet 'Samples'), CATDS: 4.9289180471638903E-2; n = 1
# MAPK10 = system: MAPK10; set-up: species or system human, MV4-11 + K-562 + COLO205 + SK-N-BE2 + OVCAR-8; settings: read-out: apparent Kd; compound concentrations: 100 nM and 1000 nM (sheet 'Samples'), CATDS: 5.8204150926545503E-2; n = 1
# MAPK14 = system: MAPK14; set-up: species or system human, MV4-11 + K-562 + COLO205 + SK-N-BE2 + OVCAR-8; settings: read-out: apparent Kd; compound concentrations: 100 nM and 1000 nM (sheet 'Samples'), CATDS: 6.3546758887955801E-2; n = 1
# MAPK9 = system: MAPK9; set-up: species or system human, MV4-11 + K-562 + COLO205 + SK-N-BE2 + OVCAR-8; settings: read-out: apparent Kd; compound concentrations: 100 nM and 1000 nM (sheet 'Samples'), CATDS: 5.1291573819888199E-2; n = 1
# MAPKAPK2 = system: MAPKAPK2; set-up: species or system human, MV4-11 + K-562 + COLO205 + SK-N-BE2 + OVCAR-8; settings: read-out: apparent Kd; compound concentrations: 100 nM and 1000 nM (sheet 'Samples'), CATDS: 6.9359248510779001E-2; n = 1
# NLK = system: NLK; set-up: species or system human, MV4-11 + K-562 + COLO205 + SK-N-BE2 + OVCAR-8; settings: read-out: apparent Kd; compound concentrations: 100 nM and 1000 nM (sheet 'Samples'), CATDS: 0.64871625608349803; n = 1
# PAK4 = system: PAK4; set-up: species or system human, MV4-11 + K-562 + COLO205 + SK-N-BE2 + OVCAR-8; settings: read-out: apparent Kd; compound concentrations: 100 nM and 1000 nM (sheet 'Samples'), CATDS: 5.1367607354333399E-2; n = 1
# PIP4K2C = system: PIP4K2C; set-up: species or system human, MV4-11 + K-562 + COLO205 + SK-N-BE2 + OVCAR-8; settings: read-out: apparent Kd; compound concentrations: 100 nM and 1000 nM (sheet 'Samples'), CATDS: 6.1444231758823603E-2; n = 1
# PTK2B = system: PTK2B; set-up: species or system human, MV4-11 + K-562 + COLO205 + SK-N-BE2 + OVCAR-8; settings: read-out: apparent Kd; compound concentrations: 100 nM and 1000 nM (sheet 'Samples'), CATDS: 5.2093058874082297E-2; n = 1
# Q6ZSR9 = Q6ZSR9 (human, UniProt Q6ZSR9); set-up: species or system MV4-11 + K-562 + COLO205 + SK-N-BE2 + OVCAR-8; settings: read-out: apparent Kd; compound concentrations: 100 nM and 1000 nM (sheet 'Samples'), CATDS: 4.2380052385305601E-2; n = 1
# SIK2 = system: SIK2; set-up: species or system human, MV4-11 + K-562 + COLO205 + SK-N-BE2 + OVCAR-8; settings: read-out: apparent Kd; compound concentrations: 100 nM and 1000 nM (sheet 'Samples'), CATDS: 4.6797026760186898E-2; n = 1
# STK3 = system: STK3; set-up: species or system human, MV4-11 + K-562 + COLO205 + SK-N-BE2 + OVCAR-8; settings: read-out: apparent Kd; compound concentrations: 100 nM and 1000 nM (sheet 'Samples'), CATDS: 4.17809647402431E-2; n = 1
# STK4 = system: STK4; set-up: species or system human, MV4-11 + K-562 + COLO205 + SK-N-BE2 + OVCAR-8; settings: read-out: apparent Kd; compound concentrations: 100 nM and 1000 nM (sheet 'Samples'), CATDS: 4.6786088352923701E-2; n = 1
# TNK1 = system: TNK1; set-up: species or system human, MV4-11 + K-562 + COLO205 + SK-N-BE2 + OVCAR-8; settings: read-out: apparent Kd; compound concentrations: 100 nM and 1000 nM (sheet 'Samples'), CATDS: 5.4278066670988299E-2; n = 1
# TNK2 = system: TNK2; set-up: species or system human, MV4-11 + K-562 + COLO205 + SK-N-BE2 + OVCAR-8; settings: read-out: apparent Kd; compound concentrations: 100 nM and 1000 nM (sheet 'Samples'), CATDS: 7.0528629271619694E-2; n = 1
# Chain of Q6ZSR9 (Q6ZSR9 whole entry, looked up): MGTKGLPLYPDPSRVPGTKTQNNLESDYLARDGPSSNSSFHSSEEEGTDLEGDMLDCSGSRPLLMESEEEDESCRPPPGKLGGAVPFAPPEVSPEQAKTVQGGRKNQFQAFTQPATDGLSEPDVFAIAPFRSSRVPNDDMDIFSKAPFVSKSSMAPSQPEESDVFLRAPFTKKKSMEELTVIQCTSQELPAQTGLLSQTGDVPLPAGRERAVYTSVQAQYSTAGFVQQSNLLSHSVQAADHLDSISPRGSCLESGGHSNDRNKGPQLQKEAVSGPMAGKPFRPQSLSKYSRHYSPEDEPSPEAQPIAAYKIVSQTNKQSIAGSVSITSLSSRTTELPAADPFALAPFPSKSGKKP
smiles,measurement,setting,value
COc1cccc(C2=C(Nc3cccc(C(=O)O)c3)C(=O)NC2=O)c1 [SB-390770],potency estimated from few doses,CDK6,2180 nM
same,potency estimated from few doses,DJA1,842 nM
same,potency estimated from few doses,GARS,1360 nM
same,potency estimated from few doses,GSK3A,830 nM
same,potency estimated from few doses,GSK3B,859 nM
same,potency estimated from few doses,MAP2K1,2350 nM
same,potency estimated from few doses,NNT,1120 nM
same,potency estimated from few doses,NQO1,2210 nM
same,potency estimated from few doses,PIK3CA,226 nM
same,potency estimated from few doses,PIK3CD,130 nM
same,potency estimated from few doses,PRKCZ,1580 nM
same,potency estimated from few doses,PRKD2,1720 nM
same,potency estimated from few doses,PSMC3,907 nM
same,potency estimated from few doses,SMC4,986 nM
Cl.Cn1c(=O)c(Oc2cccc(F)c2)cc2cnc(NC3CCOCC3)nc21 [RO3304774-001],potency estimated from few doses,CDK7,1360 nM
same,potency estimated from few doses,ERCC2,1240 nM
same,potency estimated from few doses,FER,1010 nM
same,potency estimated from few doses,GAK,1370 nM
same,potency estimated from few doses,MAPK10,939 nM
same,potency estimated from few doses,MAPK14,786 nM
same,potency estimated from few doses,MAPK9,1240 nM
same,potency estimated from few doses,MAPKAPK2,665 nM
same,potency estimated from few doses,NLK,17.9 nM
same,potency estimated from few doses,PAK4,1240 nM
same,potency estimated from few doses,PIP4K2C,840 nM
same,potency estimated from few doses,PTK2B,1200 nM
same,potency estimated from few doses,Q6ZSR9,2060 nM
same,potency estimated from few doses,SIK2,1560 nM
same,potency estimated from few doses,STK3,2160 nM
same,potency estimated from few doses,STK4,1560 nM
same,potency estimated from few doses,TNK1,1090 nM
same,potency estimated from few doses,TNK2,645 nM
